Measurements from PubChem BioAssay (NCATS).
Results filed as inconclusive are left out. A call without a number means that no potency is given here. Unmarked numbers belong to inactive results. Activity calls are given as the source filed them. The call rests on the fitted dose curve; in most records, active means well fitted curve in the direction sought with a large enough effect; inconclusive means small, poorly fitted or top-dose-only effect, or another doubt; inactive means no such curve, though single readings can be large; an effect the other way counts as inactive or inconclusive.

How the values were obtained:
[1] = molecular target: Rap guanine nucleotide exchange factor 3 (Homo sapiens) (UniProt O95398); assay: Confirmatory qHTS for antagonist of cAMP-regulated guanine nucleotide exchange factor 3 (EPAC1) (AID 1645880); conditions: EPAC1 Rap1B-BODIPY-GDP exchange, fluorescence; activity, negative = inhibition: at 115 µM (top of the series); further: nearly all actives have a fitted effect of over 55% in size; further: potency means the concentration at half of the fitted maximal effect
Sequence of Rap guanine nucleotide exchange factor 3 (Homo sapiens) (O95398 whole entry, looked up): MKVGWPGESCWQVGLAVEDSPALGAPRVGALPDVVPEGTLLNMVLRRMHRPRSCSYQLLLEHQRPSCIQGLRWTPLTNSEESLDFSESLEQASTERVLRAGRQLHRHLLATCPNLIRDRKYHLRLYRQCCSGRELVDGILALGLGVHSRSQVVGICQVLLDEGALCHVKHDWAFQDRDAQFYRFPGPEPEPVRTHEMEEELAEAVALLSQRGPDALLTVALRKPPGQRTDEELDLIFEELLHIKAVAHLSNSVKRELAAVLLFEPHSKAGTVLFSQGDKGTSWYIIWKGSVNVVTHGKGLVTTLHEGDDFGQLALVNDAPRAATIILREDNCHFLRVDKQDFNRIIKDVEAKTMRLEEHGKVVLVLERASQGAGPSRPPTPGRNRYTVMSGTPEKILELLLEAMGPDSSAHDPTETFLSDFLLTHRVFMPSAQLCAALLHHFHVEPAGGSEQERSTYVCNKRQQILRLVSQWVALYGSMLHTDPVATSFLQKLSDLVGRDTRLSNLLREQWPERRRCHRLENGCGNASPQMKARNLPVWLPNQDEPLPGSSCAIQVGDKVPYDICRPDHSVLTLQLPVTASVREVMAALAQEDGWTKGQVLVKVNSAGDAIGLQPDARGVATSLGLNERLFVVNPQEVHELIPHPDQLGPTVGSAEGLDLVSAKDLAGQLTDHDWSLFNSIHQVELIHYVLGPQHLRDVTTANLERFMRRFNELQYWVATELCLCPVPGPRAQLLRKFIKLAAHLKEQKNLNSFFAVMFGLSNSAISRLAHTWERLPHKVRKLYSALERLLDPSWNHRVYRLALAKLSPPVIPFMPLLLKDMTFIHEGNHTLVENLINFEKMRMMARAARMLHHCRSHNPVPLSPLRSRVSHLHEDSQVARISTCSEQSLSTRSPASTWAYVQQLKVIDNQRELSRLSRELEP
Procedure, shortened: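 Released BODIPY-GDP fluoresces less than Rap1-bound BODIPY-GDP; the signal is followed at 480/540 nm at 5-min intervals over 30 min, after 5 min at room temperature. Reactions contain 100 nM EPAC1, 250 nM RAP1B-BODIPY-GDP and 50 uM GDP; results are normalized to ATA and DMSO.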

[2] = molecular target: Rap guanine nucleotide exchange factor 3 (Homo sapiens) (UniProt O95398); assay: Confirmatory qHTS for agonist of cAMP-regulated guanine nucleotide exchange factor 3 (EPAC1) (AID 1645881); conditions: EPAC1 Rap1B BODIPY-GDP exchange fluorescence; series mostly up to 154 µM; further: nearly all actives have a fitted effect of over 75% in size; further: potency means the concentration at half of the fitted maximal effect;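 on activation: EPAC1 catalysed release of BODIPY-GDP from Rap1B seen as fluorescence loss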
[3] = molecular target: Rap guanine nucleotide exchange factor 4 (Homo sapiens) (UniProt Q8WZA2); assay: Confirmatory qHTS for agonist of cAMP-regulated guanine nucleotide exchange factor 4 (EPAC2) (AID 1645884); conditions: EPAC2 GEF activity, Rap1B-BODIPY-GDP fluorescence; series mostly up to 154 µM;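 further: nucleotide exchange releases bodipy-GDP from Rap1 and this lowers its fluorescence; nearly all actives have a fitted effect of over 65% in size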; further: potency means the concentration at half of the fitted maximal effect
Sequence of Rap guanine nucleotide exchange factor 4 (Homo sapiens) (Q8WZA2 whole entry, looked up): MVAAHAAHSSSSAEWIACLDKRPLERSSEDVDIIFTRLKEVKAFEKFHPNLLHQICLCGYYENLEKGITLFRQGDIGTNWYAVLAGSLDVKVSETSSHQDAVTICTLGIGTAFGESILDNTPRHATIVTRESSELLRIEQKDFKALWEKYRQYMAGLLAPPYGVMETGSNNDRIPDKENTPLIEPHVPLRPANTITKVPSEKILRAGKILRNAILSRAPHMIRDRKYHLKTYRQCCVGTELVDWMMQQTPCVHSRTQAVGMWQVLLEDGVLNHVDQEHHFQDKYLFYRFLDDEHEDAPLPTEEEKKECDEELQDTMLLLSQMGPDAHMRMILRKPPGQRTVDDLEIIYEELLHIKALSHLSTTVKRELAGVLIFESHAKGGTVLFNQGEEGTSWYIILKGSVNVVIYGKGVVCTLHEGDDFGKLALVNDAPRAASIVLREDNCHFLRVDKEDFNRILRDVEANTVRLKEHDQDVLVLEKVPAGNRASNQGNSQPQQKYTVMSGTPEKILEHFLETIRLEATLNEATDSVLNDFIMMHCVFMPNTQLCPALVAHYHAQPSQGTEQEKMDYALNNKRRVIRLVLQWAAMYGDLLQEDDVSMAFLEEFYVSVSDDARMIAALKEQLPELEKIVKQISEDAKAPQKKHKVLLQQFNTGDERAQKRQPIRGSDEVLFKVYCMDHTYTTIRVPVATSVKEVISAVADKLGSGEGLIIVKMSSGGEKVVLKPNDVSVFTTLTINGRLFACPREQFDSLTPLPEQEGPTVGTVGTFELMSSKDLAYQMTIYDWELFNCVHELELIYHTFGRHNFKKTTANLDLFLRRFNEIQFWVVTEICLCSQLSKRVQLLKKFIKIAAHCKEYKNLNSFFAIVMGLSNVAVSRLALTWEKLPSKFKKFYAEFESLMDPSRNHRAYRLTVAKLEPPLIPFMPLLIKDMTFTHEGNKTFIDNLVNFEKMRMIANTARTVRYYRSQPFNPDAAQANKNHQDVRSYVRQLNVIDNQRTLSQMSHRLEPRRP

[4] = molecular target: Rap guanine nucleotide exchange factor 4 (Homo sapiens) (UniProt Q8WZA2); assay: Confirmatory qHTS for antagonist of cAMP-regulated guanine nucleotide exchange factor 4 (EPAC2) (AID 1645885); conditions: EPAC2 Rap1B-BODIPY-GDP exchange fluorescence, biochemical; series mostly up to 12.7 µM; further: nearly all actives have a fitted effect of over 25% in size; further: potency means the concentration at half of the fitted maximal effect
[5] = molecular target: Rap guanine nucleotide exchange factor 3 (Homo sapiens) (UniProt O95398); assay: Counterscreen qHTS for antagonist of cAMP-regulated guanine nucleotide exchange factor 3 (EPAC1) (AID 1645888); conditions: Rap1B-BODIPY-GDP nucleotide exchange, fluorescence; series mostly up to 154 µM
Procedure, shortened: (§1)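 Rap1B–BODIPY-GDP (250 nM) with 50 uM GDP; compounds pin-transferred to 9.74 nM–152 uM final (activator) or from 7.32 nM upwards (inhibitor). Fluorescence Ex/Em 480/540 nm read at 5 and 30 min, then after adding cAMP or buffer, at room temperature.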

[6] = molecular target: Rap guanine nucleotide exchange factor 3 (Homo sapiens) (UniProt O95398); assay: Counterscreen qHTS for agonist of cAMP-regulated guanine nucleotide exchange factor 3 (EPAC1) (AID 1645889); conditions: EPAC1 Rap1B-BODIPY-GDP exchange, fluorescence; series mostly up to 154 µM; further: nearly all actives have a fitted effect of over 40% in size; further: potency means the concentration at half of the fitted maximal effect
Procedure, shortened: as §1

SMILES | Potency [1] | Potency [2] | Potency [3] | Potency [4] | Potency [5] | Potency [6] | activation [3] | activity change, negative = inhibition [5] | activation [6]
CCOC(=O)c1cc(-c2nnc(SCC(=O)Nc3ccc(F)cc3)o2)c(C)nc1C | inactive | inactive | inactive | inactive | inactive | inactive | – | – | –
Cc1cccc(S(=O)(=O)NC(=O)C2(C)CCN2C(=O)Cc2cc(F)ccc2F)c1 (configuration not stated) | inactive | inactive | – | inactive | – | – | 11.8% [at 17.1 µM, percent relative to cAMP agonist control] | 9.86% [at 30.8 µM] | -2.2% [at 30.8 µM]
CCOc1ccc2nc(S(=O)(=O)NC(=O)C3(C)CCN3C(=O)CCc3cccs3)sc2c1 (configuration not stated) | inactive | inactive | – | inactive | – | – | 5.68% [at 17.1 µM, percent relative to cAMP agonist control] | -20.4% [at 30.8 µM] | 4.36% [at 30.8 µM]
Cc1ccccc1NC1c2ccccc2C(=O)N1Cc1ccco1 (configuration not stated) | inactive | inactive | – | inactive | – | – | 2.58% [at 17.1 µM, percent relative to cAMP agonist control] | -11.4% [at 30.8 µM] | 17.8% [at 30.8 µM]
O=C(CNC(=O)c1sc2ccccc2c1Cl)NCc1cccc(C(F)(F)F)c1 | inactive | inactive | inactive | inactive | inactive | inactive | – | – | –
COc1cccc(-c2nc(SCC(=O)Nc3nc(-c4ccccc4)c(C)s3)[nH]c(=O)c2C#N)c1 | 75.7 µM (active) | inactive | inactive | inactive | inactive | inactive | – | – | –
Cc1nnc(SCc2nnc(-c3ccc(Cl)cc3)o2)n1-c1ccccc1 | inactive | inactive | inactive | inactive | inactive | inactive | – | – | –
Cc1ccc(OCC(=O)OC(C)CN(C)Cc2ccccc2)cc1 (configuration not stated) | inactive | inactive | – | inactive | – | – | 4.43% [at 17.1 µM, percent relative to cAMP agonist control] | 8.78% [at 30.8 µM] | 10.6% [at 30.8 µM]
O=C1COc2ccc(C(=O)COC(=O)c3ccc([N+](=O)[O-])cc3Cl)cc2N1 | inactive | inactive | inactive | inactive | inactive | inactive | – | – | –
CCN(CC)c1ccc2cc(-c3nc(-c4cccs4)no3)c(=O)oc2c1 | inactive | 100 µM (active) | 35.5 µM (active) | 3.38 µM (active) | inactive | 79.4 µM (active) | – | – | –
COC(=O)CN1C(=S)N(c2ccc(OC)cc2)C(=O)/C1=C/c1ccc(N2CCOCC2)cc1 | inactive | 100 µM (active) | 100 µM (active) | 75.7 µM (active) | inactive | 28.2 µM (active) | – | – | –
COC(=O)[C@@H](NC(=O)Nc1ccc2c(c1)OCCO2)C(C)C | inactive | inactive | inactive | inactive | inactive | inactive | – | – | –
COCCn1c(-c2ccc(Br)cc2)csc1=Nc1cccnc1 | inactive | inactive | inactive | inactive | inactive | inactive | – | – | –
COC(=O)c1ccc2nc(-c3ccccc3)c(Cc3ccccc3C(F)(F)F)n2c1 | inactive | inactive | inactive | 0.757 µM (active) | inactive | inactive | – | – | –
CCc1ccccc1N(C)S(=O)(=O)c1ccc2[nH]cc(C(=O)N3CCc4ccccc43)c(=O)c2c1 | inactive | inactive | – | inactive | – | – | -2.56% [at 17.1 µM, percent relative to cAMP agonist control] | -6.13% [at 30.8 µM] | 15.8% [at 30.8 µM]
O=C(CSc1nccn1C1CCCC1)Nc1cc(C(F)(F)F)ccc1Cl | inactive | inactive | inactive | inactive | inactive | inactive | – | – | –
COc1ccc(/C=N\NC(=O)c2cc3c(ccc4ccccc43)o2)cc1O | inactive | inactive | – | inactive | – | – | 5.26% [at 17.1 µM, percent relative to cAMP agonist control] | 0.0783% [at 30.8 µM] | 29.4% [at 30.8 µM]
